Active and inactive are the calls of the source.
Experiment: basal S. cerevisiae growth modulation, no modifier, primary screen, OD600, strain BY4716, 24 h, basal condition (AID 1173)
Conditions: OD600, 24 h, higher = more signal, called active from +8 up or from −8 down

SMILES | z-score
C=C(C(=O)CC[C@@H](OC(=O)c1ccccc1-c1ccccc1C(=O)O)c1ccc(OCCO)cc1)C(C)C | -1.3 (inactive)
CC(C)[Si]1(C(C)C)OCc2cc(-c3ccc(-c4ccc(Cl)c(Cl)c4)o3)nc(-c3ccc(Oc4ccccc4)cc3)c21 | -3.1 (inactive)
O=C1C2C=CC(C(O)c3ccccn3)N(Nc3ccc([N+](=O)[O-])cc3)C2C(=O)N1c1ccccc1 (centres undefined) | 0.512 (inactive)
O=C1OC[C@@H](c2ccccc2)n2cc(/C=C/c3ccccc3)cc21 | -2.5 (inactive)
CC[C@@H](O[Si](C#C[Si](C(C)C)(C(C)C)C(C)C)(C(C)C)C(C)C)c1cn([C@H](C)c2ccccc2)nn1 | 1.66 (inactive)
O=C1OCCC/C=C\[C@H]2OC34C=CCN(Cc5ccccc5)C(=O)[C@H]3N(CCO)C(=O)[C@@H]4C12 (some centres undefined) | -0.662 (inactive)
COc1ccc(C(=O)Nc2cccc(CN3C(=O)[C@]4(O[C@H](CC(=O)N(CCO)Cc5ccccc5)[C@@H]([Si](C)(C)c5ccc(OC)cc5)[C@@H]4C)c4ccccc43)c2)cc1 | 0.404 (inactive)
COC(=O)[C@@]1(Cc2ccc(F)cc2)[C@H]2c3cc(C(=O)N4CCCC4)n(CCc4c[nH]c5cc(F)ccc45)c3C[C@H]2CN1C(=O)c1ccccc1 | 1.7 (inactive)

Experiment: MM1S myeloma cell viability, profiling panel, resazurin fluorescence, basal, 24 h, PK04 Diversity Set (AID 1174);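 note: MM1S multiple myeloma cell line; test concentration not given here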
Conditions: higher = more signal, called active from +8 up or from −8 down

SMILES | z-score
COC(=O)[C@]1(Cc2ccccc2CN=[N+]=[N-])N=C(c2ccc(OCCCO)cc2)O[C@@H]1c1ccccc1N=[N+]=[N-] | -4.02 (inactive)
O=C1O[C@H](c2ccccc2)[C@H](c2ccccc2)N2[C@H]1[C@@H](C(=O)O)[C@]1(C(=O)Nc3ccc(C#CC4(O)CCCCCC4)cc31)[C@H]2c1ccccc1OCCO | -0.65 (inactive)
COCCOC(=O)N1C(=O)[C@@]2(c3ccccc31)[C@H](C(=O)Nc1nc3ccccc3s1)[C@H]1C(=O)O[C@H](c3ccccc3)[C@H](c3ccccc3)N1[C@@H]2c1ccccc1OCCO | -0.304 (inactive)
[N-]=[N+]=Nc1ccccc1C[C@]1(C(N)=O)COC(c2ccc(OCCCO)cc2)=N1 | 0.157 (inactive)
CCOC(=O)C1=CCC(c2cccn2C(=O)OC(C)(C)C)N(S(=O)(=O)c2ccc(C)cc2)C1 (centres undefined) | -0.926 (inactive)
O=C1C2C=CC(C(O)C(c3ccccc3)c3ccccc3)N(Nc3ccccc3F)C2C(=O)N1c1ccccc1 (centres undefined) | -0.813 (inactive)
COc1cc(Cc2cc3c(c(-c4ccccc4)n2)[Si](C(C)C)(C(C)C)OC3)cc(OC)c1OC | 1.03 (inactive)
CC1(C)OB(/C=C\CC(OC(=O)c2ccncc2)c2ccccc2)OC1(C)C (centres undefined) | 0.217 (inactive)
COC(=O)[C@@]1(Cc2ccc(F)cc2)[C@H]2c3cc(C(=O)N(C)C)n(Cc4ccc(C(F)(F)F)nc4)c3C[C@H]2CN1C(=O)c1ccccc1 | -1.04 (inactive)
Cc1ccc(S[C@]2(C(=O)NC(C)C)CC(=O)N(Cc3ccccc3)[C@@H]2c2ccc(CO)cc2)cc1 | -0.792 (inactive)
CN1C(=O)C2C=CC(C(O)c3ccc([N+](=O)[O-])cc3)N(Nc3ccccc3)C2C1=O (centres undefined) | -1.03 (inactive)
C=CCNC(=O)[C@@H]1[C@H]2C(=O)O[C@H](c3ccccc3)[C@H](c3ccccc3)N2[C@H](c2ccc(OCCO)cc2)[C@@]12C(=O)Nc1ccc(C#CC3=CCCCC3)cc12 | -2.16 (inactive)
O=C/C=C/c1ccc(-c2ccccc2)cc1 | -1.08 (inactive)
CCCCCCc1nc(Cc2cc(OC)c(OC)c(OC)c2)c(C)c2c1[Si](C(C)C)(C(C)C)OC2 | 0.328 (inactive)
[N-]=[N+]=Nc1ccccc1C[C@]1(C(=O)N2CCCCC2)N=C(c2ccc(OCCCO)cc2)O[C@H]1c1ccccc1 | -2.4 (inactive)
COc1ccc(C(O)C2C=CC3C(=O)N(C)C(=O)C3N2Nc2ccccc2)cc1 (centres undefined) | -0.956 (inactive)
COc1ccc(C(=O)Nc2ccc(CN3C(=O)[C@]4(O[C@H](CC(=O)N(CCO)Cc5ccccc5)[C@@H]([Si](C)(C)c5ccc(OC)cc5)[C@@H]4C)c4ccccc43)cc2)cc1 | -1.94 (inactive)
C=C(COC)C(=O)CC[C@@H](OC(=O)c1ccccc1-c1ccccc1C(=O)O)c1ccccc1OCCO | -1.95 (inactive)

SMILES | z-score
C=C1C(=O)C=C2CN(C(=O)c3ccccc3)[C@@](Cc3ccc(F)cc3)(C(=O)OC)[C@@H]12 | -9.98 (active)
C=CCOC(=O)[C@@H]1[C@H]2C(=O)O[C@H](c3ccccc3)[C@H](c3ccccc3)N2[C@H](c2ccc(OCCOC(=O)[C@H]3C[C@H]4C(=O)N[C@@H](CCCCN(C)C)C(=O)N4[C@H]3c3cccc(OCCO)c3)cc2)[C@@]12C(=O)Nc1ccccc12 | 0.75 (inactive)
COCCCNC(=O)[C@@]1(Cc2ccccc2I)c2ccccc2C(=O)N(Cc2ccccc2OC)[C@H]1c1ccc(CO)cc1 | -0.0499 (inactive)
COCCCNC(=O)[C@@]1(Cc2ccccc2I)c2ccccc2C(=O)N(C2CCCCC2)[C@H]1c1ccc(CO)cc1 | 0.28 (inactive)
O=C1C2C=CC(C(O)C3CCCCC3)N(Nc3ccccc3F)C2C(=O)N1c1ccccc1 (centres undefined) | -0.631 (inactive)
COC(=O)C1(CC(C)C)C=C2C(=C(C)C(=O)C2C)CN1 (centres undefined) | -1.78 (inactive)
CCOC(=O)C=C1C[C@@H](c2cccc([N+](=O)[O-])c2)O[C@@H](c2cccc([N+](=O)[O-])c2)O1 | 0.226 (inactive)
CC(C)Cc1ccc(CN2CC[C@@H](NC(=O)c3ccccc3)C2)cc1 | -0.18 (inactive)
COc1ccc(CCNC(=O)[C@@]2(c3ccc([N+](=O)[O-])cc3)CC(=O)N(C3CCCCC3)[C@@H]2c2ccc(CO)cc2I)cc1 | -0.949 (inactive)
COC(=O)[C@]1(Cc2ccccc2N=[N+]=[N-])N=C(c2ccc(OCCCO)cc2)O[C@@H]1c1ccccc1CN=[N+]=[N-] | -8.15 (active)
C=C(C(=O)CC[C@@H](OC(=O)c1ccccc1-c1ccccc1C(=O)O)c1ccc(OCCO)cc1)C(C)C | 0.089 (inactive)
CC(C)[Si]1(C(C)C)OCc2cc(-c3ccc(-c4ccc(Cl)c(Cl)c4)o3)nc(-c3ccc(Oc4ccccc4)cc3)c21 | -0.0996 (inactive)
O=C1C2C=CC(C(O)c3ccccn3)N(Nc3ccc([N+](=O)[O-])cc3)C2C(=O)N1c1ccccc1 (centres undefined) | -0.494 (inactive)
O=C1OC[C@@H](c2ccccc2)n2cc(/C=C/c3ccccc3)cc21 | 0.539 (inactive)
CC[C@@H](O[Si](C#C[Si](C(C)C)(C(C)C)C(C)C)(C(C)C)C(C)C)c1cn([C@H](C)c2ccccc2)nn1 | 0.248 (inactive)
O=C1OCCC/C=C\[C@H]2OC34C=CCN(Cc5ccccc5)C(=O)[C@H]3N(CCO)C(=O)[C@@H]4C12 (some centres undefined) | 0.99 (inactive)
COc1ccc(C(=O)Nc2cccc(CN3C(=O)[C@]4(O[C@H](CC(=O)N(CCO)Cc5ccccc5)[C@@H]([Si](C)(C)c5ccc(OC)cc5)[C@@H]4C)c4ccccc43)c2)cc1 | -1.87 (inactive)
COC(=O)[C@@]1(Cc2ccc(F)cc2)[C@H]2c3cc(C(=O)N4CCCC4)n(CCc4c[nH]c5cc(F)ccc45)c3C[C@H]2CN1C(=O)c1ccccc1 | -0.0568 (inactive)

From PubChem BioAssay
